The full ranking holds about 68,000 sequences; the median of “fluorescence intensity (a.u.)” is about 9,100, and the highest 2% start at about 16,000. What follows is part of a selection rich in the highest values, with near analogues and random picks from the rest.
These sequences were tested against OsWRKY34 (Oryza sativa, UniProt Q0JBA9 1-250) (assay: protein-binding microarray (RPBM); PBS, 2% BSA, 51.3 ng/ul salmon testes DNA, 50 uM zinc acetate, 200 nM TF, 25 C, 1 h; high values mean tight binding). Conditions: protein: recombinant; tags: N-terminal polyhistidine and DsRed monomer fusion (pET32a); label: CyDye5-dUTP incorporated in the synthesized complementary strand; 3' TTTTT single-stranded linker to array surface; dsDNA, one strand shown.
Method in brief: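 Using Ni–NTA, transcription factors fused N-terminally to polyhistidine and DsRed were purified after expression in E. coli BL21-CodonPlus. These were incubated at 200 nM with a blocked, double-stranded custom Agilent array for 1 h at 25 °C in a buffer containing 50 µM zinc acetate, and the array was washed. The binding signal is per-feature fluorescence intensity (arbitrary units) on an Axon 4000B scanner.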

OsWRKY34, sequence (Q0JBA9 entry or part of it): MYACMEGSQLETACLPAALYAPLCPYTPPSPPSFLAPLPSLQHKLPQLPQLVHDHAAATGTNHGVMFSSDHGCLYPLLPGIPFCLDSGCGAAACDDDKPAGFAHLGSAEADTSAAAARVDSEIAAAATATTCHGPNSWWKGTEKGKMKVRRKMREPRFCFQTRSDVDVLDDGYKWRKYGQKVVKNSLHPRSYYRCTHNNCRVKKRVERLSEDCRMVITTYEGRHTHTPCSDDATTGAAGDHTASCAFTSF

Question: “ACTGCTGTCTCCGCGTTACTCTACGCATGCATGCATGTATCGGAGTCACCTAGTGCAG” was tested. Which binding signal did it give?
Answer: Its binding signal is 10000 fluorescence intensity (a.u.).

Question: How did the binding signal turn out when “ACATGGGCTGGGCTGGGCTGGGCTCTTCTTCCTTTTTGTTCGGAGTCACCTAGTGCAG” was run?
Answer: Its binding signal is 21900 fluorescence intensity (a.u.).

Question: “CACGCACCCTCTTTCCCGTGCTTCGTGTGCCCTTCGATCGCGGAGTCACCTAGTGCAG” was tested. Which binding signal did it give?
Answer: The binding signal was 9430 fluorescence intensity (a.u.).

Question: With “GGTTTGTTCGTGTCTTTTGTGGTGATTGCATTTGATTGGGCGGAGTCACCTAGTGCAG” as the sequence, how does the binding signal read?
Answer: The binding signal was 9920 fluorescence intensity (a.u.).

Question: Which binding signal does the source give for “TTTTTTTATTTTTTTTGAAATATTTTTTGTTGGGTTTTTTCGGAGTCACCTAGTGCAG” here?
Answer: The binding signal was 13100 fluorescence intensity (a.u.).

Question: With “GGGGCTAGGGTTTGGGTGGGATCTCAGCCGTCGGATCTGACGGAGTCACCTAGTGCAG” as the sequence, how does the binding signal read?
Answer: The binding signal was 17000 fluorescence intensity (a.u.).

Question: “TGCTTCTTGGACATCGCATCATATTTAAGCATGTTTTCCTCGGAGTCACCTAGTGCAG” was tested. Which binding signal did it give?
Answer: Its binding signal is 10500 fluorescence intensity (a.u.).

Question: For “GACTTTTTAGCACATGTTTGACCGTTCGTCTTATTCAAAACGGAGTCACCTAGTGCAG”, which binding signal is on record?
Answer: Its binding signal is 10800 fluorescence intensity (a.u.).

Question: “CATATATTGGTGTTGTGTGTGGGTGGGTGGGGCGGTGCTTCGGAGTCACCTAGTGCAG” was tested. Which binding signal did it give?
Answer: The binding signal was 30900 fluorescence intensity (a.u.).

Question: With “TATCTTGCCTAGCATATTGTCCGTGCGTTATTGCGATTTTCGGAGTCACCTAGTGCAG” as the sequence, how does the binding signal read?
Answer: Its binding signal is 10500 fluorescence intensity (a.u.).

Question: “TACCCCTCCGTTTCATATGATAAGTTGTTTGACTTTTTTTCGGAGTCACCTAGTGCAG” was tested. Which binding signal did it give?
Answer: Its binding signal is 14300 fluorescence intensity (a.u.).

Question: With “TATTAGTGGTATATATCCCTATCAGTCATTCTGCTTGCTTCGGAGTCACCTAGTGCAG” as the sequence, how does the binding signal read?
Answer: The binding signal was 9260 fluorescence intensity (a.u.).

Question: “ACAAATGGTCAAACGTTGGTCGAAAAGTCAACGGCGTCATCGGAGTCACCTAGTGCAG” was tested. Which binding signal did it give?
Answer: Its binding signal is 13700 fluorescence intensity (a.u.).

Question: “TCATGGGAGCAATTGCGCGATGTTTTTGTTCTTAACTTTCCGGAGTCACCTAGTGCAG” was tested. Which binding signal did it give?
Answer: Its binding signal is 8050 fluorescence intensity (a.u.).

Question: For “TTTGTGTTGTCTAGACATTTTTTTCTATTTTTCACCTATTCGGAGTCACCTAGTGCAG”, which binding signal is on record?
Answer: Its binding signal is 9190 fluorescence intensity (a.u.).

Question: How did the binding signal turn out when “AGTAGGTTGTTGGTTTTGTACCTTTGGGCTCTTTGCCTTTCGGAGTCACCTAGTGCAG” was run?
Answer: The binding signal was 10900 fluorescence intensity (a.u.).

Question: “ATTTGGGGTTTGGATACTTGAACTTTATTTTGACTTCTGACGGAGTCACCTAGTGCAG” was tested. Which binding signal did it give?
Answer: The binding signal was 14000 fluorescence intensity (a.u.).

Question: “GTGGGTGGGATCCAGGAAGATTTTAAGCTGACTGCTGCGGCGGAGTCACCTAGTGCAG” was tested. Which binding signal did it give?
Answer: The binding signal was 8510 fluorescence intensity (a.u.).

Question: How did the binding signal turn out when “GATTTGATGGATTTGTTGAGAGATATGCTTCTTAAGCCAACGGAGTCACCTAGTGCAG” was run?
Answer: Its binding signal is 8300 fluorescence intensity (a.u.).

Question: For “CCTTACCGTACAAGGGAGGAGGAGGTGGTGGTGGTGGAGGCGGAGTCACCTAGTGCAG”, which binding signal is on record?
Answer: The binding signal was 13000 fluorescence intensity (a.u.).

Question: “GTATTGCAATTTTTTTTTGTTTGTGTTGTATCTGTTCTCTCGGAGTCACCTAGTGCAG” was tested. Which binding signal did it give?
Answer: Its binding signal is 8110 fluorescence intensity (a.u.).

Question: “ACCGTTGACTTTTTAGCACATGTTTGACCGCTCGTCTTATCGGAGTCACCTAGTGCAG” was tested. Which binding signal did it give?
Answer: Its binding signal is 54800 fluorescence intensity (a.u.).

Question: How did the binding signal turn out when “CACACGCTACCCCGACTCGTCGCCTTCGCCTTGCTCGTCTCGGAGTCACCTAGTGCAG” was run?
Answer: Its binding signal is 18000 fluorescence intensity (a.u.).

Question: “GGGGCGCCGCCGTTCGTCCTGCTGCTTCCGCCGCATCCTGCGGAGTCACCTAGTGCAG” was tested. Which binding signal did it give?
Answer: The binding signal was 9650 fluorescence intensity (a.u.).

Question: “CTCCATATTTTAATGTATGCCGCCGTTGACTTTTTGTTTACGGAGTCACCTAGTGCAG” was tested. Which binding signal did it give?
Answer: The binding signal was 20200 fluorescence intensity (a.u.).

Question: “GCTTTGTTCTGATTCCTTCACAGTTATTTGATATTTTCCTCGGAGTCACCTAGTGCAG” was tested. Which binding signal did it give?
Answer: The binding signal was 8710 fluorescence intensity (a.u.).

Question: “ATTTTTTTTGTCAAACTGCCACGAAAGCGTCACGTTAATACGGAGTCACCTAGTGCAG” was tested. Which binding signal did it give?
Answer: The binding signal was 8240 fluorescence intensity (a.u.).

Question: For “GACTTTTTAGCACATGTTTAACCGTTCGTCTTATTCAAAACGGAGTCACCTAGTGCAG”, which binding signal is on record?
Answer: Its binding signal is 12100 fluorescence intensity (a.u.).

Question: For “AAACCCACCCACCCAGCGCTTCTTCTTTCCTTTCTTTATTCGGAGTCACCTAGTGCAG”, which binding signal is on record?
Answer: Its binding signal is 12900 fluorescence intensity (a.u.).

Question: Which binding signal does the source give for “CGGGGCGGCTGGCTTGACGCGTCATCTTCCCCGCGAAAATCGGAGTCACCTAGTGCAG” here?
Answer: The binding signal was 14000 fluorescence intensity (a.u.).

Question: Which binding signal does the source give for “ACCTTCACTATTTTTTTTGATTTTTTTCTTTTTTTTTTAACGGAGTCACCTAGTGCAG” here?
Answer: Its binding signal is 12200 fluorescence intensity (a.u.).

Question: With “GATGTTGTTTCCTTTCTTTGGTGGTTTGGTTTGGTTGGGTCGGAGTCACCTAGTGCAG” as the sequence, how does the binding signal read?
Answer: The binding signal was 29300 fluorescence intensity (a.u.).

Question: How did the binding signal turn out when “TTTCATCGTTTAGTGTCTTACTCCCTTTCCGATGGTCAACCGGAGTCACCTAGTGCAG” was run?
Answer: The binding signal was 9340 fluorescence intensity (a.u.).

Question: “TGTTTGGTGCTGTCGGTACATGGGTGGTGGTTTTTTCTTTCGGAGTCACCTAGTGCAG” was tested. Which binding signal did it give?
Answer: Its binding signal is 17500 fluorescence intensity (a.u.).

Question: With “TTGTTTATTTAAGGTGTGATTGTATTTGGATCATGTTTTGCGGAGTCACCTAGTGCAG” as the sequence, how does the binding signal read?
Answer: The binding signal was 8980 fluorescence intensity (a.u.).

Question: “GCCTATTCTTTTCGCCACCGCTATCGCCACACATCACGGACGGAGTCACCTAGTGCAG” was tested. Which binding signal did it give?
Answer: Its binding signal is 17500 fluorescence intensity (a.u.).

Question: Which binding signal does the source give for “TACCTCCGTTTTCTAATAGATGACGCCGTTGACTTTTTCTCGGAGTCACCTAGTGCAG” here?
Answer: Its binding signal is 20700 fluorescence intensity (a.u.).

Question: For “TGCCTGGCACCGTCCCCATCGCCGGCCGCCTCCGCCTCCGCGGAGTCACCTAGTGCAG”, which binding signal is on record?
Answer: The binding signal was 11300 fluorescence intensity (a.u.).

Question: How did the binding signal turn out when “AAGGTTCGTTTCATTTTTTTTTACTTAATTAACTATTCCTCGGAGTCACCTAGTGCAG” was run?
Answer: Its binding signal is 8740 fluorescence intensity (a.u.).

Question: How did the binding signal turn out when “GAACGGTCAAACATGTGCTAAAAAGTCAACGGTGTCAAACCGGAGTCACCTAGTGCAG” was run?
Answer: Its binding signal is 10100 fluorescence intensity (a.u.).

Question: “GCCCGGCCCAGTAGATACCACCACCTCACACTCCATTCGCCGGAGTCACCTAGTGCAG” was tested. Which binding signal did it give?
Answer: Its binding signal is 9860 fluorescence intensity (a.u.).

Question: How did the binding signal turn out when “GCTGGAGGGGCTGGGGTATGTTCTTTTTGTATATGACGTTCGGAGTCACCTAGTGCAG” was run?
Answer: The binding signal was 20300 fluorescence intensity (a.u.).

Question: “AATAGATGACATTGTTGACTTATTCTTACATGTTTGCCCACGGAGTCACCTAGTGCAG” was tested. Which binding signal did it give?
Answer: The binding signal was 9350 fluorescence intensity (a.u.).

Question: “TTAAAACTGAAATTATCGTATGTGCCTTGTCGCCGTGATTCGGAGTCACCTAGTGCAG” was tested. Which binding signal did it give?
Answer: Its binding signal is 8090 fluorescence intensity (a.u.).
